Source: the supplement of paper PMC9262897, “Low-cost anti-mycobacterial drug discovery using engineered E. coli” (Nature Communications, 2022)
Where a name gives a salt, the structure may show the parent alone. ± gives the standard deviation of the averaged measurements.

Tests used:
Assay in all cases: growth (OD600 after 10 h); higher = more growth (less inhibition)
[1] = system: E. coli TESEC Alr+ wild-type control; conditions: compound 0.1 mM; raw OD600 reference: median of DMSO wells 0.241, cell-free background 0.041
Method: (§1)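 TESEC Mtb Alr E. coli, or the Alr+ wild-type control, in 384-well plates with Prestwick library compounds at 0.1 mM and 1% DMSO, across arabinose induction levels of 1E3 to 1E7 nM. Growth is read as OD600 after 10 h at 37 °C in triplicate biological replicates.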

E. coli TESEC Mtb Alr [2] = conditions: compound 0.1 mM
Method: as §1

E. coli TESEC Mtb Asd = conditions: compound 0.1 mM
Method: (§2)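 TESEC E. coli strains in which the native enzyme is deleted and replaced by arabinose-inducible Mtb Asd, DapB, CysH or TrpD, each grown in its selective medium. Strains were screened against the Prestwick library at 0.1 mM and 1% DMSO in 384-well format at low and high arabinose induction. Growth is read as OD600 after 10 h in triplicate.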

E. coli TESEC Mtb DapB = conditions: compound 0.1 mM
Method: as §2

E. coli TESEC Mtb Alr [3] = conditions: compound 0.1 mM; remark: listed apart in the source
Method: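 TESEC Mtb Alr E. coli (ΔaraC ΔtolC ΔentC Δalr ΔdadX, arabinose-inducible Mtb Alr) or the Alr+ wild-type control strain, grown in defined M9-fructose medium without D-alanine in 96-well plates with Prestwick library compounds at 0.1 mM and 1% DMSO. Low Alr induction is 0.1 µM arabinose and high induction is 10 mM arabinose.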

[4] = arabinose 1000 nM, raw OD600 reference: median of DMSO wells 0.294, cell-free background 0.041
[5] = arabinose 10000 nM, raw OD600 reference: median of DMSO wells 0.264, cell-free background 0.041
[6] = arabinose 100000 nM, raw OD600 reference: median of DMSO wells 0.201, cell-free background 0.041
[7] = arabinose 1000000 nM, raw OD600 reference: median of DMSO wells 0.193, cell-free background 0.041
[8] = arabinose 10000000 nM, raw OD600 reference: median of DMSO wells 0.146, cell-free background 0.041
[9] = arabinose induction (level): High, raw OD600 reference: median of DMSO wells 0.331, cell-free background 0.041
[10] = arabinose induction (level): Low, raw OD600 reference: median of DMSO wells 0.417, cell-free background 0.041
[11] = arabinose induction (level): High, raw OD600 reference: median of DMSO wells […], cell-free background 0.041
[12] = arabinose induction (level): Low, raw OD600 reference: median of DMSO wells 0.227, cell-free background 0.041
[13] = arabinose 100 nM, raw OD600 reference: median of DMSO wells 0.413, cell-free background 0.052
[14] = arabinose 10000000 nM, raw OD600 reference: median of DMSO wells […], cell-free background 0.052

Compound	growth [1]	growth (E. coli TESEC Mtb Alr [2]; [4])	growth (E. coli TESEC Mtb Alr [2]; [5])	growth (E. coli TESEC Mtb Alr [2]; [6])	growth (E. coli TESEC Mtb Alr [2]; [7])	growth (E. coli TESEC Mtb Alr [2]; [8])	growth (E. coli TESEC Mtb Asd; [9])	growth (E. coli TESEC Mtb Asd; [10])	growth (E. coli TESEC Mtb DapB; [11])	growth (E. coli TESEC Mtb DapB; [12])	growth (E. coli TESEC Mtb Alr [3]; [13])	growth (E. coli TESEC Mtb Alr [3]; [14])
Clc1ccc(Nc2nnc(Cc3ccncc3)c3ccccc23)cc1 [Vatalanib]	0.104 ± 0.031	0.0967 ± 0.038	0.0476 ± 0.003	0.0763 ± 0.0031	0.0489 ± 0.0002	0.0787 ± 0.0014	0.112 ± 0.017	0.0893 ± 0.021	0.203 ± 0.081	0.15 ± 0.015	0.303 ± 0.17	0.0605 ± 0.0043
C[C@@H](O)[C@H]1C(=O)N2C(C(=O)O)=C(SCCNC=N)C[C@H]12 [Imipenem]	0.216 ± 0.0037	0.282 ± 0.0094	0.269 ± 0.0053	0.202 ± 0.035	0.174 ± 0.0056	0.136 ± 0.0047	0.296 ± 0.1	0.37 ± 0.065	0.198 ± 0.012	0.231 ± 0.015	0.165 ± 0.11	0.111 ± 0.011
O=C(Nc1ccccc1)OCC(CN1CCCCC1)OC(=O)Nc1ccccc1 (centres undefined) [Diperodon hydrochloride]	0.193 ± 0.0045	0.249 ± 0.0066	0.259 ± 0.0044	0.231 ± 0.037	0.0876 ± 0.0038	0.154 ± 0.0081	0.235 ± 0.019	0.345 ± 0.065	0.2 ± 0.0073	0.223 ± 0.038	0.426 ± 0.0081	0.243 ± 0.028
CCN(CC)CC(=O)Nc1c(C)cccc1C [Lidocaine hydrochloride]	0.238 ± 0.0076	0.256 ± 0.062	0.273 ± 0.017	0.194 ± 0.01	0.183 ± 0.0033	0.146 ± 0.0067	0.267 ± 0.048	0.403 ± 0.057	0.204 ± 0.0083	0.235 ± 0.048	0.41 ± 0.0091	0.345 ± 0.019
C=CC1=C(C(=O)O)N2C(=O)[C@@H](NC(=O)/C(=N\O)c3csc(N)n3)[C@H]2SC1 [Cefdinir]	0.0391 ± 0.00064	0.0401 ± 0.0026	0.0401 ± 0.00087	0.038 ± 0.0008	0.0415 ± 0.0031	0.0408 ± 0.0009	0.0771 ± 0.0071	0.0475 ± 0.00091	0.0548 ± 0.003	0.0595 ± 0.015	0.0463 ± 0.00075	0.0569 ± 0.0017
Clc1ccc(Cn2c(CN3CCCC3)nc3ccccc32)cc1 [Clemizole hydrochloride]	0.151 ± 0.0091	0.0807 ± 0.029	0.0496 ± 0.00062	0.106 ± 0.049	0.0465 ± 0.0005	0.06017 ± 0.00057	0.174 ± 0.038	0.135 ± 0.0075	0.156 ± 0.027	0.212 ± 0.079	0.406 ± 0.011	0.185 ± 0.055
CCCCCCNC(=O)n1cc(F)c(=O)[nH]c1=O [Carmofur]	0.1489 ± 0.00094	0.215 ± 0.024	0.176 ± 0.017	0.108 ± 0.0064	0.0803 ± 0.0054	0.112 ± 0.0029	0.235 ± 0.029	0.359 ± 0.026	0.179 ± 0.01	0.201 ± 0.018	0.349 ± 0.056	0.134 ± 0.014
CN1CCC(=C2c3ccccc3CCc3sccc32)CC1 [Pizotifen malate]	0.127 ± 0.006	0.133 ± 0.0045	0.0893 ± 0.0025	0.0952 ± 0.0015	0.0482 ± 0.0045	0.0637 ± 0.00071	0.148 ± 0.013	0.181 ± 0.012	0.178 ± 0.0086	0.193 ± 0.0037	0.402 ± 0.027	0.132 ± 0.054
CC(=O)N(CC(O)CN(C(C)=O)c1c(I)c(C(=O)NCC(O)CO)c(I)c(C(=O)NCC(O)CO)c1I)c1c(I)c(C(=O)NCC(O)CO)c(I)c(C(=O)NCC(O)CO)c1I (centres undefined) [Iodixanol]	0.235 ± 0.0081	0.303 ± 0.015	0.26 ± 0.0054	0.182 ± 0.022	0.177 ± 0.0052	0.1415 ± 0.00091	0.358 ± 0.082	0.421 ± 0.015	0.206 ± 0.0036	0.215 ± 0.043	0.406 ± 0.013	0.334 ± 0.0038
CCn1cc(C(=O)O)c(=O)c2cc(F)c(N3CCNCC3)nc21 [Enoxacin]	0.0456 ± 0.0012	0.0427 ± 0.0002	0.03917 ± 0.00031	0.0439 ± 0.0015	0.0411 ± 0.0025	0.0452 ± 0.0001	0.0919 ± 0.024	0.0687 ± 0.0059	0.06527 ± 0.00061	0.061 ± 0.0086	0.0588 ± 0.0019	0.05293 ± 0.00025
NCCCC(O)(P(=O)(O)O)P(=O)(O)O [Alendronate sodium]	0.259 ± 0.0047	0.305 ± 0.013	0.265 ± 0.007	0.24 ± 0.033	0.178 ± 0.0032	0.162 ± 0.0058	0.343 ± 0.043	0.414 ± 0.04	0.214 ± 0.022	0.227 ± 0.019	0.422 ± 0.012	0.204 ± 0.023
NC(=O)NC1NC(=O)NC1=O (centres undefined) [Allantoin]	0.253 ± 0.015	0.281 ± 0.017	0.258 ± 0.0083	0.244 ± 0.0082	0.173 ± 0.0071	0.142 ± 0.0025	0.375 ± 0.027	0.424 ± 0.028	0.192 ± 0.0069	0.276 ± 0.1	0.41 ± 0.011	0.28 ± 0.14
CCc1cccc2c3c([nH]c12)C(CC)(CC(=O)O)OCC3 (centres undefined) [Etodolac]	0.24 ± 0.0076	0.272 ± 0.0061	0.264 ± 0.01	0.162 ± 0.0052	0.147 ± 0.004	0.1376 ± 0.00061	0.276 ± 0.027	0.267 ± 0.017	0.195 ± 0.0073	0.261 ± 0.033	0.409 ± 0.011	0.264 ± 0.013
Cn1c(=O)c2nc[nH]c2n(C)c1=O [Theophylline monohydrate]	0.263 ± 0.0048	0.328 ± 0.018	0.283 ± 0.013	0.21 ± 0.027	0.189 ± 0.0034	0.158 ± 0.0078	0.4904 ± 0.0049	0.455 ± 0.0057	0.197 ± 0.014	0.241 ± 0.044	0.406 ± 0.016	0.338 ± 0.01
O=C(O[C@@H]1C[C@@H]2C[C@H]3C[C@H](C1)N2CC3=O)c1c[nH]c2ccccc12 [Dolasetron mesilate]	0.204 ± 0.0058	0.25 ± 0.0086	0.238 ± 0.0033	0.137 ± 0.0054	0.0823 ± 0.0017	0.114 ± 0.0051	0.226 ± 0.044	0.482 ± 0.053	0.192 ± 0.019	0.217 ± 0.016	0.405 ± 0.016	0.23 ± 0.036
CNS(=O)(=O)Cc1ccc2[nH]cc(CCN(C)C)c2c1 [Sumatriptan succinate]	0.226 ± 0.0042	0.298 ± 0.019	0.258 ± 0.0057	0.2 ± 0.024	0.193 ± 0.0067	0.137 ± 0.0028	0.372 ± 0.026	0.503 ± 0.03	0.206 ± 0.018	0.221 ± 0.028	0.417 ± 0.0056	0.353 ± 0.0071
c1ccc(-c2ccc(C(c3ccccc3)n3ccnc3)cc2)cc1 (centres undefined) [Bifonazole]	0.048 ± 0.0064	0.0456 ± 0.0051	0.0548 ± 0.0019	0.0516 ± 0.0035	0.0499 ± 0.0019	0.0504 ± 0.0085	0.048 ± 0.00098	0.0481 ± 0.0011	0.0611 ± 0.0018	0.0597 ± 0.0022	0.0739 ± 0.015	0.0689 ± 0.0074
